Experimental data as given in PubChem BioAssay (EPA / NIEHS).
Activity calls are given as the source filed them. The calls were made as follows: active = hit-call score of the fitted dose curve at least 0.9, where 1 is the maximum; inactive = score below 0.9.

assay: CCTE_Shafer_MEA_acute_spike_number: CCTE's Neural Acute Assay for Total Number of Spikes, Shafer Lab (AID 2284008);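 as to AC50: curve fitted for decrease in spike count so AC50 reflects inhibitors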
Description: CCTE_Shafer_MEA_acute assay is conducted using Axion Biosystems 48 well microelectrode array (MEA) plates and Maestro recording system. Each well of the MEA plate contains a grid of 16 microelectrodes embedded in the culture surface. Electrically active cells, such as neurons, can be cultured over the electrodes, and electrical activity in these cells can be recorded extracellularly. The spontaneous firing of neurons is captured from each electrode on a microsecond timescale providing both temporally and spatially precise data. […] The CCTE_Shafer_MEA_acute assay uses primary cultures of rat cortical neurons. As these cultures mature over time, neural networks develop functional activity and form cohesive networks in which electrical activity can be highly coordinated. Baseline 40-minute recordings are made on days post-plating 13 or 15, followed by a secondary 40-minute recording after chemical exposure.CCTE_Shafer_MEA_acute_spike_number is a component of the CCTE_Shafer_MEA_acute assay. It measures the total number of spikes (action potential firings) in a 40-minute recording in a microelectrode array (MEA) using Axion Biosystems Maestro 768 channel amplifier with the AxIS adaptive spike detector. The recordings before and after chemical treatment are used to calculate a percent change in the spike number in each well. Data from the assay component CCTE_Shafer_MEA_acute_spike_number was analyzed into 1 assay endpoint. This assay endpoint, CCTE_Shafer_MEA_acute_spike_number, was analyzed in the negative analysis fitting direction relative to DMSO as the negative control and baseline of activity. Using a type of functional reporter, gain or loss-of-signal activity can be used to understand electrical activity.
Spontaneous activity in the cortical cultures was recorded using an Axion Biosystems Maestro 768 channel amplifier and Axion Integrated Studios (AxIS) v1.8 (or later) software. The amplifier recorded from all channels simultaneously (gain = 1200 x; sampling rate = 12.5 kHz/channel): raw signals were filtered with a Butterworth band-pass filter (300-5000 Hz), which filters out slower local field potentials leaving only fast potentials, i.e., "spikes", arising from extracellular currents associated with action potentials (Pine 2006; Wheeler and Nam 2011). On-line spike detection of filtered signals was conducted with the AxIS adaptive spike detector, using a threshold of 8x the root mean squared (rms) noise on each channel. Any electrodes with rms noise levels greater than 5 uV were grounded (e.g., no data were recorded). Once grounded, an electrode was grounded for the duration of the experiment. All recordings were conducted at 37 C. Wells were deemed usable if on the day of the exposure >/= 10 electrodes were active (defined as >/= 5 spikes/min). On DIV 13 or 15, a minimum of three wells from one cortical culture preparation were treated with each compound (0.03-40 uM). Prior to recording baseline activity, each mwMEA plate was placed in the Maestro at 37 C and allowed to sit for 20 min while firing rates stabilized. Baseline activity (40 min) was recorded before the addition of each compound. An additional 40 min of spontaneous activity was recorded in the presence of each compound. Changes in network parameters relative to baseline were assessed following compound treatment.

| SMILES | outcome | AC50 |
| --- | --- | --- |
| CCOC(=O)c1ccccc1C(=C1C=C(Br)C(=O)C(Br)=C1)c1cc(Br)c(O)c(Br)c1 | inactive | – |
| CO[Si](OC)(OC)c1ccccc1 | inactive | – |
| CN1C(=O)N(C)C(O)C1O (stereo unspecified) | inactive | – |
| O=C1CCCN1CCO | inactive | – |
| CCO[Si](C)(OCC)OCC | inactive | – |
| CCCCC(CC)COC(=O)c1ccccc1O (stereo unspecified) | inactive | – |
| O=C(c1ccc(O)cc1)c1ccc(O)cc1O | inactive | – |
| Nc1ncn([C@@H]2O[C@H](CO)[C@@H](O)[C@H]2O)c(=O)n1 | – | 7.65 nM (active) |
| C=C[Si](OC(C)=O)(OC(C)=O)OC(C)=O | inactive | – |
| CCCCC(CC)COCC1CO1 (stereo unspecified) | inactive | – |
| Nc1ccc(N)c(Cl)c1 | inactive | – |
